Test [1] addresses T1, Aspartate--tRNA(Asp/Asn) ligase (Mycobacterium tuberculosis (strain ATCC 25618 / H37Rv)) (UniProt P9WFW3).
T1 sequence (whole entry): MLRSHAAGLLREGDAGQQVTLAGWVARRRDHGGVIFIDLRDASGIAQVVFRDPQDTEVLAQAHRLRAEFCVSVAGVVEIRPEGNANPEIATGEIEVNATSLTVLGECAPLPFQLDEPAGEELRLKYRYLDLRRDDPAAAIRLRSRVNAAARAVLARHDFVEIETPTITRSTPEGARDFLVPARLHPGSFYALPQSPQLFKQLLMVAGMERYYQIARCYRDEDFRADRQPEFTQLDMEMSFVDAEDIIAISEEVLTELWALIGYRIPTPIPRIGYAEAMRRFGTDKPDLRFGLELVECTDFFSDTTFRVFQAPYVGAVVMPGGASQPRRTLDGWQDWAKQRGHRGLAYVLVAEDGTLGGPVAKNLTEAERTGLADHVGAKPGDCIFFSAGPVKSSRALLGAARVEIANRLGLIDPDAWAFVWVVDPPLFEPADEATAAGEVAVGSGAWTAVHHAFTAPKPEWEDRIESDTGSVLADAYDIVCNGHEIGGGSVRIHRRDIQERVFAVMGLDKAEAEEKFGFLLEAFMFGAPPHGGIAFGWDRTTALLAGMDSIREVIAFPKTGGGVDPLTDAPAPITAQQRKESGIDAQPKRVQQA
Description: Assay for Asp RNA synthetase-1 from Mycobacterium tuberculosis. In kind it is functional. Details: scale not given: direction of the effect not stated beside the values. Conditions: 30 µM.

Test [2] has as its target Shiga toxin 2 (Escherichia coli O157:H7) (UniProt P09385+P09386). Description: E. coli 0.157:H7 Shiga Toxin SOP - stx2 screening assay. In kind it is functional. Details: scale not given: direction of the effect not stated beside the values. Conditions: 30 µM.

For `COCCN1CCCC(O)(CN2CCN(c3ncccc3C)CC2)C1=O` (stereo not given), the figures for the Percent Effect in test [1] and in test [2] were 5.57% and -7.55%, respectively.

With `Cc1ccc(N2CCC3(CCN(C(N)=O)CC3)CC2)nn1`, the Percent Effect is 2.03% in test [1] and -2.18% in test [2].

Consider `CC(C)c1noc(C(C)N2CCN(Cc3ccsc3)CC2)n1` (stereo not given), for which the Percent Effect in test [1] is -3.93%; in test [2], 27.9%.

Consider `COc1ccc(OC)c(NC(=O)N2CCCC2c2ccco2)c1` (stereo not given), for which the Percent Effect in test [1] is -4.36%; in test [2], 0.199%.

`COc1c(CNC2CCSc3ccc(F)cc32)c(C)nn1C` (stereo not given): the Percent Effect in test [1] is 0.879%; in test [2], -10.4%.

With `COc1ccc(CN2CCc3nc(C4CCCCN4C)ncc3C2)cc1` (stereo not given), the figures for the Percent Effect in test [1] and in test [2] were 3.22% and -19.9%, respectively.

With `CCCNC(=O)Cn1cc(-c2ccccc2)cn1`, the values for the Percent Effect in test [1] and in test [2] were -2.52% and -0.0685%, respectively.

As for `Cc1ccc(-c2ncc(C(=O)NCCS(N)(=O)=O)s2)c(C)c1`, the Percent Effect in test [1] came out at 1.7%; in test [2], 18.5%.

As for `Cc1ccc(CNS(=O)(=O)CC2=NC(=O)n3cccc3C2=O)cc1`, the Percent Effect in test [1] was 3.72%; in test [2], 4.1%.

For the compound `CSCC[C@H](N)C(=O)NCc1cc2n(n1)CCCN(C(=O)C1CCC1)C2`, the Percent Effect in test [1] is -3.26%; in test [2], 2.24%.
